The record followed here is PubChem BioAssay (NCI).

The panel holds about 83,000 compounds, 20% with a hit somewhere; the sample as a whole holds those more often.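 Negative percent growth values reflect cell death: -40 means 40% of the cells present at the start died, and -100 means all died.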 Unmarked numbers belong to inactive results. The source made the active and inactive calls. Rule for the calls: active = growth percent below 10; inactive = the rest.

Test systems include RPMI-8226 leukemia; OVCAR-8 ovarian; OVCAR-5 ovarian; OVCAR-4 ovarian; SK-OV-3 ovarian; IGROV1 ovarian; OVCAR-3 ovarian; HS 578T breast; NCI/ADR-RES ovarian.
What all share (test): NCI-60 one-dose screen, 48 h (100 = growth as untreated, 0 = no growth, -100 = all killed)
Details in all cases: 10 µM unless noted

On to `COc1cc2c(c(OC)c1OC)C(=O)CC(c1cccc(C(=O)Nc3cccc(Br)c3)c1)O2` (stereo not given), for which the growth was 46.8% with RPMI-8226 leukemia; 55% in the assay with OVCAR-8 ovarian; 95.7% in the assay on OVCAR-5 ovarian; 82.7% in the assay with OVCAR-4 ovarian; 82% in the assay on SK-OV-3 ovarian; 83% in the assay with IGROV1 ovarian. Besides, the values for the growth in the assay with OVCAR-3 ovarian, with HS 578T breast and with NCI/ADR-RES ovarian were 87.7%, 91.5% and 84.7%, respectively.
As for `COc1cc(NC(=O)CSc2nc3ccc(Cl)cc3c(=O)n2-c2ccc(F)cc2)cc(OC)c1OC`, the growth in the assay with RPMI-8226 leukemia was 39.2%; in the assay on OVCAR-8 ovarian, 88.8%; in the assay with OVCAR-5 ovarian, 88.7%; in the assay on OVCAR-4 ovarian, 77.2%; with SK-OV-3 ovarian, 87.6%; in the assay on IGROV1 ovarian, 86.6%. Besides, the growth with OVCAR-3 ovarian is 80.6%; with HS 578T breast it was 75%; in the assay on NCI/ADR-RES ovarian it was 81%.
For `CCOC(=O)C(C)C(C)(O)c1ccccc1` (stereo not given), the growth is 89.9% in the assay with RPMI-8226 leukemia; 107% in the assay with OVCAR-8 ovarian; 104% in the assay with OVCAR-5 ovarian; 89.6% in the assay on OVCAR-4 ovarian; 102% in the assay on SK-OV-3 ovarian; 101% with IGROV1 ovarian. For the same compound, the growth in the assay with OVCAR-3 ovarian is 107%; with HS 578T breast, 98.4%; with NCI/ADR-RES ovarian it was 99.5%.
`Cc1ncc(C(=O)Nc2ccc(CN3CCN(C)CC3)c(C(F)(F)F)c2)cc1C#Cc1c(N)ncc2ccc(F)cc12`: the growth in the assay on RPMI-8226 leukemia was -43.6% (active); in the assay on OVCAR-8 ovarian, -74.8% (active); in the assay with OVCAR-5 ovarian, -45.3% (active); with OVCAR-4 ovarian, -58.6% (active); in the assay with SK-OV-3 ovarian, 41.4%; in the assay on IGROV1 ovarian it was -76% (active). Further, the growth with OVCAR-3 ovarian is -23.4% (active); in the assay with HS 578T breast it was -1.46% (active); in the assay on NCI/ADR-RES ovarian it was -29.7% (active).
Consider `Cc1ccc(C(=O)Nc2ccc(CN3CCN(C)CC3)c(C(F)(F)F)c2)cc1C#Cc1cnc(N)c2ccc(C#N)cc12`, for which the growth in the assay with RPMI-8226 leukemia was 20.2%; in the assay on OVCAR-8 ovarian, 27.8%; with OVCAR-5 ovarian, 98.4%; in the assay with OVCAR-4 ovarian, 48.8%; with SK-OV-3 ovarian, 2.3% (active); with IGROV1 ovarian, 16.3%. Besides, the growth was 61.2% in the assay on OVCAR-3 ovarian, 47.4% with HS 578T breast and 49.8% in the assay with NCI/ADR-RES ovarian.
For the compound `C/C=C(/C)C(=O)OC1C=C(CO)C(=O)C(OC(=O)C(C)(O)C(C)Cl)C1C(C)C` (stereo not given), the growth in the assay with RPMI-8226 leukemia is -33.5% (active); in the assay with OVCAR-8 ovarian it was 3.78% (active); with OVCAR-5 ovarian, -43.2% (active); in the assay on OVCAR-4 ovarian, 14.1%; in the assay on SK-OV-3 ovarian, 35.8%; in the assay with IGROV1 ovarian it was -29.7% (active). The results for the growth in the assay on OVCAR-3 ovarian, in the assay with HS 578T breast and in the assay with NCI/ADR-RES ovarian were -41.4% (active), 30.7% and 9.46% (active), respectively.
Take `CC(C)(C)OC(=O)N1C/C(=C\c2ccccc2)C(=O)/C(=C/c2ccccc2)C1`: the growth in the assay with RPMI-8226 leukemia was 31%; with OVCAR-8 ovarian, 96.5%; in the assay on OVCAR-5 ovarian, 86.5%; in the assay with OVCAR-4 ovarian it was 97.9%; with SK-OV-3 ovarian, 95.2%; in the assay with IGROV1 ovarian, 95.5%. The figures for the growth in the assay with OVCAR-3 ovarian, with HS 578T breast and with NCI/ADR-RES ovarian were 103%, 102% and 98.9%, respectively.
As for `Cc1ccc(C(=O)Nc2ccc(CN3CCN(C)CC3)c(C(F)(F)F)c2)cc1C#Cc1cncc2ncccc12`, the growth in the assay on RPMI-8226 leukemia was -53.5% (active); in the assay on OVCAR-8 ovarian, -76.8% (active); in the assay with OVCAR-5 ovarian it was -93.9% (active); in the assay on OVCAR-4 ovarian, -87.5% (active); with SK-OV-3 ovarian it was -12.6% (active); in the assay with IGROV1 ovarian it was -82.7% (active). Besides, the results for the growth in the assay on OVCAR-3 ovarian, with HS 578T breast and in the assay with NCI/ADR-RES ovarian were 24.8%, -32.4% (active) and 4.19% (active), respectively.
`CN1CCN(Cc2ccc(NC(=O)c3cncc(C#Cc4c(N)ncc5ccc(F)cc45)c3)cc2C(F)(F)F)CC1`: the growth is 5.38% (active) with RPMI-8226 leukemia; 53.8% in the assay with OVCAR-8 ovarian; -84.6% (active) in the assay with OVCAR-5 ovarian; 36.1% in the assay with OVCAR-4 ovarian; 60% in the assay with SK-OV-3 ovarian; 11% in the assay with IGROV1 ovarian. For the same compound, the growth is 63.2% with OVCAR-3 ovarian, -8.53% (active) in the assay on HS 578T breast and 48.2% in the assay on NCI/ADR-RES ovarian.
For `COc1cc(/C=C/C(=O)c2ccc(F)cc2)ccc1OCCCCOc1cc2c(cc1OC)C(=O)N1CCCC1C=N2` (stereo not given), the growth with RPMI-8226 leukemia was -27.4% (active); in the assay on OVCAR-8 ovarian, 8.79% (active); with OVCAR-5 ovarian, -4.68% (active); with OVCAR-4 ovarian, -11% (active); in the assay with SK-OV-3 ovarian, 10.7%; with OVCAR-3 ovarian it was -28.8% (active). For the same compound, the growth is 6.29% (active) in the assay on HS 578T breast and 27.1% with NCI/ADR-RES ovarian.
`COc1cc2cc3cc4cc(OC)c(OC)cc4c(C)[n+]3cc2cc1OC` (tested in a mixture with another compound): the growth in the assay with RPMI-8226 leukemia is 43%; in the assay on OVCAR-8 ovarian, 76.2%; with OVCAR-4 ovarian it was 83.8%; in the assay with SK-OV-3 ovarian, 107%; with OVCAR-3 ovarian, 65.9%; in the assay on HS 578T breast, 90.1%. For the same compound, in the assay on NCI/ADR-RES ovarian, the growth was 93.1%.
For `C=C(NC(=O)[C@H](C(C)C)N(C)c1cccc2[nH]ccc12)C(=O)OC`, the growth with RPMI-8226 leukemia was 6.33% (active); in the assay on OVCAR-8 ovarian, 102%; in the assay on OVCAR-5 ovarian, 101%; with OVCAR-4 ovarian, 103%; in the assay with SK-OV-3 ovarian it was 101%; in the assay with OVCAR-3 ovarian it was 103%. Also, the results for the growth in the assay with HS 578T breast and with NCI/ADR-RES ovarian were 102% and 108%, respectively.
`O=C1C(Cl)=C(SC2=NCCN2)C(=O)c2ccccc21`: the growth in the assay with OVCAR-8 ovarian was 65.8%; in the assay on OVCAR-5 ovarian, 97.4%; in the assay on OVCAR-4 ovarian it was 80.5%; in the assay with SK-OV-3 ovarian it was 93.5%; with OVCAR-3 ovarian, 46.8%; with HS 578T breast, 93.1%. For the same compound, the growth in the assay on NCI/ADR-RES ovarian was 86.8%.
For `O=C(Nc1cccc(Cn2c(=O)[nH]c3ccc(Oc4ncccn4)cc3c2=O)c1)c1ccc(Cl)cc1`, the growth in the assay with RPMI-8226 leukemia is 25.5%; in the assay with OVCAR-8 ovarian, 31.8%; in the assay on OVCAR-5 ovarian, 99%; in the assay on OVCAR-4 ovarian, 31.5%; in the assay on SK-OV-3 ovarian, 66%; with IGROV1 ovarian, 66.9%. Further, the growth in the assay on OVCAR-3 ovarian was 65.1%; in the assay on HS 578T breast it was 49.2%; in the assay on NCI/ADR-RES ovarian, 71.2%.
